In publication PMC7862700, “An all-to-all approach to the identification of sequence-specific readers for epigenetic DNA modifications on cytosine”:

Tests used:
Assay in all cases: DAPPL (digital affinity profiling via proximity ligation, sequencing); 10 mM Tris-HCl pH 7.5, 50 mM NaCl, 1 mM DTT, 4% glycerol, room temperature, 30 min; GST-TFs on glutathione beads, 16-mer random dsDNA library, 0.1% formaldehyde crosslink after washing; high values mean tight binding
FEV = target: T1, FEV (Homo sapiens, UniProt Q99581 1-238); conditions: protein: recombinant; tags: N-terminal GST; dsDNA, one strand shown
T1 sequence: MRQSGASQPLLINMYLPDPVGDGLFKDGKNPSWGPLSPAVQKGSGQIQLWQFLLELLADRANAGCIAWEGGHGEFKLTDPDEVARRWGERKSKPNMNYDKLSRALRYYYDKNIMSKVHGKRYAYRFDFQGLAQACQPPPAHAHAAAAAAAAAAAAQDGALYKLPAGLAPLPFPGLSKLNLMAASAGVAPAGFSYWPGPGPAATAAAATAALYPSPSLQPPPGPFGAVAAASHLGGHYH
Summary of the method: (§1)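 Human transcription factors carrying a GST fusion were produced in yeast, bound to glutathione beads, tagged with DNA barcodes and pooled together with a tag-only sample. Each pool was held with 200 nmole of a random double-stranded 16-mer DNA library in Tris/NaCl/DTT/glycerol buffer for 30 min at room temperature, then washed, crosslinked in 0.1% formaldehyde, proximity-ligated with BsaI/T4 ligase (1 h, 37 °C), PCR-amplified and sequenced on an Illumina NextSeq500. Binding signal is the read frequency of each hexamer for a given factor divided by its frequency in the tag-only sample.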

ETV5 = ETV5 (Homo sapiens, UniProt P41161 1-510); conditions: protein: recombinant; tags: N-terminal GST; dsDNA, one strand shown
Summary of the method: as §1

HSF1 = HSF1 (Homo sapiens, UniProt Q00613 1-529); conditions: protein: recombinant; tags: N-terminal GST; chain copies: 3; dsDNA, one strand shown
Summary of the method: as §1

SPIC = target: T2, SPIC (Homo sapiens, UniProt Q8N5J4 1-248); conditions: protein: recombinant; tags: N-terminal GST; dsDNA, one strand shown
T2 sequence: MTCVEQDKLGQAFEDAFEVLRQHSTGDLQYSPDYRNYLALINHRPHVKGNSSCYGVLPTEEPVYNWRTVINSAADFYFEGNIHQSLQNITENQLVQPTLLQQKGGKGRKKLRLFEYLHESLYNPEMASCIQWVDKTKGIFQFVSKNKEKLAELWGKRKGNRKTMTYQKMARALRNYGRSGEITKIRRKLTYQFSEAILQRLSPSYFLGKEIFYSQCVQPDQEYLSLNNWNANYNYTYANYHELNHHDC
Summary of the method: as §1

ELF4 = ELF4 (Homo sapiens, UniProt Q99607 1-663); conditions: protein: recombinant; tags: N-terminal GST; dsDNA, one strand shown
Summary of the method: as §1

ELK4 = target: T3, ELK4 (Homo sapiens, UniProt P28324-2 1-405); conditions: protein: recombinant; tags: N-terminal GST; dsDNA, one strand shown
T3 sequence: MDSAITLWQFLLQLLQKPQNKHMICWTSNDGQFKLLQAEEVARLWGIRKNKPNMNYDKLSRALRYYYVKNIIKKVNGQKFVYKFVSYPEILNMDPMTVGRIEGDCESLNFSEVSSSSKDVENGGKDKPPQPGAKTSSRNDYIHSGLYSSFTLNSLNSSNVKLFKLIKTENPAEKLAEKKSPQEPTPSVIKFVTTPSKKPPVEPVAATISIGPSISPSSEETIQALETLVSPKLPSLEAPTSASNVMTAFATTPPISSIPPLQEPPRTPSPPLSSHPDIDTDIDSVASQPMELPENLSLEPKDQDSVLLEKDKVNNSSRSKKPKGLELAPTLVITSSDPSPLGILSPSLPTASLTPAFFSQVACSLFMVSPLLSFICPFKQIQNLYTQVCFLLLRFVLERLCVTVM
Summary of the method: as §1

ETV2 = target: T4, ETV2 (Homo sapiens, UniProt O00321 1-342); conditions: protein: recombinant; tags: N-terminal GST; dsDNA, one strand shown
T4 sequence: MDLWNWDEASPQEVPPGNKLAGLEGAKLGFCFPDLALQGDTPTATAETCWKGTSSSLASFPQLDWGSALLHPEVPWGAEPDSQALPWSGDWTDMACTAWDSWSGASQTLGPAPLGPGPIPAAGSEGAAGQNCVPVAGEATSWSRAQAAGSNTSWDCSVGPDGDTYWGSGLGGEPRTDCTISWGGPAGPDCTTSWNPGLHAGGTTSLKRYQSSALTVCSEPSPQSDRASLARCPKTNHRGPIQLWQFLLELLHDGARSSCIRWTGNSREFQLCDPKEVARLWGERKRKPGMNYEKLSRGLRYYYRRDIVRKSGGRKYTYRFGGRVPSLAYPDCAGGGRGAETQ
Summary of the method: as §1

ELF3 = target: T5, ELF3 (Homo sapiens, UniProt P78545 1-371); conditions: protein: recombinant; tags: N-terminal GST; dsDNA, one strand shown
T5 sequence: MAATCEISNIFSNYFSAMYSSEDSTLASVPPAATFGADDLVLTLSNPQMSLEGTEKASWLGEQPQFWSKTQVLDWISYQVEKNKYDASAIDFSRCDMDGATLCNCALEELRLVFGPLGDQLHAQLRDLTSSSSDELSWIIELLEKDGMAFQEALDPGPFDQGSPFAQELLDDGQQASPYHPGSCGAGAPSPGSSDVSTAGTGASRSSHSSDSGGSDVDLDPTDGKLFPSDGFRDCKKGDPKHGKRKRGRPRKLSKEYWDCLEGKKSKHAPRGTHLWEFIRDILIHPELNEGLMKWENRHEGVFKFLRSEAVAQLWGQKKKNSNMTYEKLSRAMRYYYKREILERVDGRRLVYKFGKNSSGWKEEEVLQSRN
Summary of the method: as §1

CRX = CRX (Homo sapiens, UniProt O43186 1-299); conditions: protein: recombinant; tags: N-terminal GST; dsDNA, one strand shown
Summary of the method: as §1

ETV1 = ETV1 (Homo sapiens, UniProt P50549 1-477); conditions: protein: recombinant; tags: N-terminal GST; dsDNA, one strand shown
Summary of the method: as §1

ERF = target: T6, ERF (Homo sapiens, UniProt P50548 1-548); conditions: protein: recombinant; tags: N-terminal GST; dsDNA, one strand shown
T6 sequence: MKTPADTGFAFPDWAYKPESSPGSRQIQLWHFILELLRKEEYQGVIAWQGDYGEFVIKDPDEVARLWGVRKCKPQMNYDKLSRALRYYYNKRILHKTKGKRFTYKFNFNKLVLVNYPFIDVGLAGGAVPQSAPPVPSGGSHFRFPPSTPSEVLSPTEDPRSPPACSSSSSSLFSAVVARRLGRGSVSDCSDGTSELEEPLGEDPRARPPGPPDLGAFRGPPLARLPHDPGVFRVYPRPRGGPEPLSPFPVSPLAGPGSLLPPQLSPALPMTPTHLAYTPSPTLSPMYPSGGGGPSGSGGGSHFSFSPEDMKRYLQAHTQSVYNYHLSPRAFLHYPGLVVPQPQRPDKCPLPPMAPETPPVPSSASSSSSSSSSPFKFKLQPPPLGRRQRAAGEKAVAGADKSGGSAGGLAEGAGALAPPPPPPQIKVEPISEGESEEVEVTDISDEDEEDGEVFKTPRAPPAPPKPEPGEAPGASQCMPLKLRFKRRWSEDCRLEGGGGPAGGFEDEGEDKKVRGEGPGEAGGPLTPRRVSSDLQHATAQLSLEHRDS
Summary of the method: as §1

ETV3L = target: T7, ETV3L (Homo sapiens, UniProt Q6ZN32 1-361); conditions: protein: recombinant; tags: N-terminal GST; dsDNA, one strand shown
T7 sequence: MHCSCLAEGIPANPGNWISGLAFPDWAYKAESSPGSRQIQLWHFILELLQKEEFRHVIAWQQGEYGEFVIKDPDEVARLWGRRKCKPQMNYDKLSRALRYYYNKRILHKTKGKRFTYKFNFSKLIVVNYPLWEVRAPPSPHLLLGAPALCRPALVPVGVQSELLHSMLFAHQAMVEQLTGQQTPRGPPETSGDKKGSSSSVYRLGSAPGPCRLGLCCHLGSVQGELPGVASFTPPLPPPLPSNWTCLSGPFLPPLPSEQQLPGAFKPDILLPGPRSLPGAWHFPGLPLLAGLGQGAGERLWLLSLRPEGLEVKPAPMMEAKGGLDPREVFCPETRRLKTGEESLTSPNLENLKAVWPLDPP
Summary of the method: as §1

ETS2 = target: T8, ETS2 (Homo sapiens, UniProt P15036 1-469); conditions: protein: recombinant; tags: N-terminal GST; dsDNA, one strand shown
T8 sequence: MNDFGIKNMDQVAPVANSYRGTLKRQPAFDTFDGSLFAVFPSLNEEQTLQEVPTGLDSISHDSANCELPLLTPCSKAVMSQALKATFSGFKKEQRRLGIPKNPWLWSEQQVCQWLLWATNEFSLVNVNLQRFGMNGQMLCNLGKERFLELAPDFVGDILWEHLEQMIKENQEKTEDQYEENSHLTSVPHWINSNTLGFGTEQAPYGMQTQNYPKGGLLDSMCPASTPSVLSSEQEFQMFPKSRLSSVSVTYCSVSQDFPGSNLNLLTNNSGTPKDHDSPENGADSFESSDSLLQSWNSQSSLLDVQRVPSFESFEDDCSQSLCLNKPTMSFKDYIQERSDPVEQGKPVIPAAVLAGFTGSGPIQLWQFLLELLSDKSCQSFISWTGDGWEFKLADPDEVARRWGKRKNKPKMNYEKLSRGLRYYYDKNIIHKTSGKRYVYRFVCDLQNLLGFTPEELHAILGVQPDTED
Summary of the method: as §1

SPDEF = target: T9, SPDEF (Homo sapiens, UniProt O95238 1-335); conditions: protein: recombinant; tags: N-terminal GST; dsDNA, one strand shown
T9 sequence: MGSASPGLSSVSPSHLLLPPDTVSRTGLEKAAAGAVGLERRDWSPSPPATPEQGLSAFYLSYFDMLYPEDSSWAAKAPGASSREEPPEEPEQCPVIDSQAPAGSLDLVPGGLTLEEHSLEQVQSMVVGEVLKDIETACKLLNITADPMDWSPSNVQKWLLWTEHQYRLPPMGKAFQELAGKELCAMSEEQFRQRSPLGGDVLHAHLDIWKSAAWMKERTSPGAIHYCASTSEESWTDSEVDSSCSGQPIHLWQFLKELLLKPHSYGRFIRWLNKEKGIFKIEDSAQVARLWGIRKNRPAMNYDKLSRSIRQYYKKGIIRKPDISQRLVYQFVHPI
Summary of the method: as §1

ETV7 = target: T10, ETV7 (Homo sapiens, UniProt Q9Y603 1-341); conditions: protein: recombinant; tags: N-terminal GST; dsDNA, one strand shown
T10 sequence: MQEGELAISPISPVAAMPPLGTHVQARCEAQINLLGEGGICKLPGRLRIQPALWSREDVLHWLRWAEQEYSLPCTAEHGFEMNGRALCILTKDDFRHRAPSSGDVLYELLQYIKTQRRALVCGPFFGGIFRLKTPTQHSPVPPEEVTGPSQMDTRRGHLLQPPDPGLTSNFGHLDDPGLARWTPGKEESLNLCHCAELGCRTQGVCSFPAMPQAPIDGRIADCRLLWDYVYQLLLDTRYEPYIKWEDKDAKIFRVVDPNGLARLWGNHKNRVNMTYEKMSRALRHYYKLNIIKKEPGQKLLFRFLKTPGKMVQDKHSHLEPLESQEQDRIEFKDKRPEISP
Summary of the method: as §1

ELF5 = target: T11, ELF5 (Homo sapiens, UniProt Q9UKW6-2 1-255); conditions: protein: recombinant; tags: N-terminal GST; dsDNA, one strand shown
T11 sequence: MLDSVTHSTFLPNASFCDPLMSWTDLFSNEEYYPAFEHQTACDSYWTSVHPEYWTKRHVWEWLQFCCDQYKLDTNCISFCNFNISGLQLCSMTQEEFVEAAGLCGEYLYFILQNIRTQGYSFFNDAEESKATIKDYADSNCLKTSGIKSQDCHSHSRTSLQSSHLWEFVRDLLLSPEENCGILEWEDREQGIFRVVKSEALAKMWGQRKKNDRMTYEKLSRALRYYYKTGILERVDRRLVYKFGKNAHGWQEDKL
Summary of the method: as §1

ETV3 = target: T12, ETV3 (Homo sapiens, UniProt P41162-2 1-143); conditions: protein: recombinant; tags: N-terminal GST; dsDNA, one strand shown
T12 sequence: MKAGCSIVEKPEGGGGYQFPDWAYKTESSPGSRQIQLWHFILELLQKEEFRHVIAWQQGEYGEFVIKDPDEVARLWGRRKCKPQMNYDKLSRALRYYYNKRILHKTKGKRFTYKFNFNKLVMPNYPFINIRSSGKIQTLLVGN
Summary of the method: as §1

ETV6 = ETV6 (Homo sapiens, UniProt P41212 1-452); conditions: protein: recombinant; tags: N-terminal GST; dsDNA, one strand shown
Summary of the method: as §1

Sequence of ELF4 (Q99607 whole entry): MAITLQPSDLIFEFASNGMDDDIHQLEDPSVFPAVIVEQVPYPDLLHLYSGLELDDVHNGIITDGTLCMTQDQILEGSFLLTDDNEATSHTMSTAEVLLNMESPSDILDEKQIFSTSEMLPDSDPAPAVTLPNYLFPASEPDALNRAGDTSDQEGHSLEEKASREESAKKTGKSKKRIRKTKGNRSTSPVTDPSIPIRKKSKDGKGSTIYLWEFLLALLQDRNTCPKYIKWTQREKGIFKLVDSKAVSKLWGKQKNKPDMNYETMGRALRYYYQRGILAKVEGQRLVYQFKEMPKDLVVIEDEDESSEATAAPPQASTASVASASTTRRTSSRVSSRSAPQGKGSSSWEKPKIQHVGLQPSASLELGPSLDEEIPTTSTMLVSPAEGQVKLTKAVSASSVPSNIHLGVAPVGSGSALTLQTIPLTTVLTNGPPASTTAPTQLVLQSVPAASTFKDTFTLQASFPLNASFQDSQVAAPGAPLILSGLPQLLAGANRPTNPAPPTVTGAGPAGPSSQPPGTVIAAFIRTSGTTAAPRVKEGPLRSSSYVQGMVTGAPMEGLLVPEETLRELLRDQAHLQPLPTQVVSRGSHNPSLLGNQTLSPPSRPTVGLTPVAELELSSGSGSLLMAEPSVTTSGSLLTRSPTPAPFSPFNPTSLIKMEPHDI
Sequence of CRX (O43186 whole entry): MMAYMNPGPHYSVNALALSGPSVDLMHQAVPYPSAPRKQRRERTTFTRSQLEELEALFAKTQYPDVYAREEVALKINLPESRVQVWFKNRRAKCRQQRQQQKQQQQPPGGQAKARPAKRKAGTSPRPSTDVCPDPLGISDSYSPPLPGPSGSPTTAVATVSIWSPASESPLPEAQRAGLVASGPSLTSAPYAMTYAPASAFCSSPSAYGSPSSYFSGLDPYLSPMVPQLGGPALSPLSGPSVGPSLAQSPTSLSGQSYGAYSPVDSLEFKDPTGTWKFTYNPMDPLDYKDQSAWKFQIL
Sequence of ETV1 (P50549 whole entry): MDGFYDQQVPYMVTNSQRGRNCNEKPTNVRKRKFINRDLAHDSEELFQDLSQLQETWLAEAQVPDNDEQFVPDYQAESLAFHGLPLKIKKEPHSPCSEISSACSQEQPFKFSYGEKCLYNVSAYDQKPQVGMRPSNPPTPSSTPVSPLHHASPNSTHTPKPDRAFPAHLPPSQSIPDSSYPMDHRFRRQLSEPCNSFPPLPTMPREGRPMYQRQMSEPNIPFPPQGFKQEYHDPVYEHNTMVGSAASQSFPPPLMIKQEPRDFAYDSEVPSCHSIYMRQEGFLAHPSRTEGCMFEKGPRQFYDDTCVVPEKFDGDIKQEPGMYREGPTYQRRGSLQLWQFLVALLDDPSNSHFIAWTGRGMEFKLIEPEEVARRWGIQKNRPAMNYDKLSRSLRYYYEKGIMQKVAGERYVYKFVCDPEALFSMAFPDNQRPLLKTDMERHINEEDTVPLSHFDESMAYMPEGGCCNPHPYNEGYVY
Sequence of ETV6 (P41212 whole entry): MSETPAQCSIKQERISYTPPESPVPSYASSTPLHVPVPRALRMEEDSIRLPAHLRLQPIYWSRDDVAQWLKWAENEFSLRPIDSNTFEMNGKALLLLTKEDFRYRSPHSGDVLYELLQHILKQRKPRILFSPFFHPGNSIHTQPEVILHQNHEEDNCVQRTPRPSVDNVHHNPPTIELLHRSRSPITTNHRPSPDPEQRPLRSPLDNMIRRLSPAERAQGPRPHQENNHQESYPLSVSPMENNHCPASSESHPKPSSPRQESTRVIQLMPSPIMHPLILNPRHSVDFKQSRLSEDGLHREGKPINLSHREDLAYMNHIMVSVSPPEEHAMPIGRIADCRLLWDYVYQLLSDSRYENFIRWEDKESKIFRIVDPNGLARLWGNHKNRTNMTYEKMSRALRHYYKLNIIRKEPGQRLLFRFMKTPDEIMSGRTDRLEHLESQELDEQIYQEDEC
Sequence of ETV5 (P41161 whole entry): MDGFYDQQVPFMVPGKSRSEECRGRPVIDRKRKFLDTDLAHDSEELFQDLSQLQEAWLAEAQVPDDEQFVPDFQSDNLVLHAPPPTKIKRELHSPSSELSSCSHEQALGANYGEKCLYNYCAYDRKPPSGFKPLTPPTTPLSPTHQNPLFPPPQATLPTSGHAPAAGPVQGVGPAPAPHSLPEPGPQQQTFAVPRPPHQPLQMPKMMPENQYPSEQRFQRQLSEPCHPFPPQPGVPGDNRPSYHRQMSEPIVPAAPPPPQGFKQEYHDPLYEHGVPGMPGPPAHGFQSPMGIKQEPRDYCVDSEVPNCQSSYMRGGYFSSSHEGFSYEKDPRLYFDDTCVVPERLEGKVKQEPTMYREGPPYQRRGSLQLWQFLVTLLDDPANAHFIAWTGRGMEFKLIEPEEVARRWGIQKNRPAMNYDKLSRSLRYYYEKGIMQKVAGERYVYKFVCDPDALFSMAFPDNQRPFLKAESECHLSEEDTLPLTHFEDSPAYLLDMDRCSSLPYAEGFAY
Sequence of HSF1 (Q00613 whole entry): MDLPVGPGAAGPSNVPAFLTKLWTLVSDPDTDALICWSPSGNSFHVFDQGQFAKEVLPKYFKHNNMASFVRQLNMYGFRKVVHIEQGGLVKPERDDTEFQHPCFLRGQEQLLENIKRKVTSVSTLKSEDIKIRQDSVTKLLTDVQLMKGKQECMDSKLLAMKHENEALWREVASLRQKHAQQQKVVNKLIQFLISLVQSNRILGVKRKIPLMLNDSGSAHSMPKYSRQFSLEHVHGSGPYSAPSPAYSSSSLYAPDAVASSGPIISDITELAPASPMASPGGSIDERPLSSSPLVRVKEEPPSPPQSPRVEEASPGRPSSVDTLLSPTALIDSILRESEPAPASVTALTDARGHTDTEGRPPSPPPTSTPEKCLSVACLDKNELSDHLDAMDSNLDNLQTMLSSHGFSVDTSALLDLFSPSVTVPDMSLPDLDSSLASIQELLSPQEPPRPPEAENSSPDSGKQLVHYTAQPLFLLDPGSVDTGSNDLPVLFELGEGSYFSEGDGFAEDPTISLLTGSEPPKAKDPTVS

## TCTGCC
FEV
  binding signal: 1.38 fold enrichment (6-mer frequency, TF over GST control)
ETV5
  binding signal: 1.27 fold enrichment (6-mer frequency, TF over GST control)
HSF1
  binding signal: 1.35 fold enrichment (6-mer frequency, TF over GST control)
SPIC
  binding signal: 1.31 fold enrichment (6-mer frequency, TF over GST control)
ELF4
  binding signal: 1.53 fold enrichment (6-mer frequency, TF over GST control)
ELK4
  binding signal: 1.59 fold enrichment (6-mer frequency, TF over GST control)
ETV2
  binding signal: 1.24 fold enrichment (6-mer frequency, TF over GST control)
ELF3
  binding signal: 1.28 fold enrichment (6-mer frequency, TF over GST control)
CRX
  binding signal: 1.21 fold enrichment (6-mer frequency, TF over GST control)
ETV1
  binding signal: 1.36 fold enrichment (6-mer frequency, TF over GST control)
ERF
  binding signal: 1.35 fold enrichment (6-mer frequency, TF over GST control)
ETV3L
  binding signal: 1.31 fold enrichment (6-mer frequency, TF over GST control)
ETS2
  binding signal: 1.45 fold enrichment (6-mer frequency, TF over GST control)
SPDEF
  binding signal: 1.26 fold enrichment (6-mer frequency, TF over GST control)
ETV7
  binding signal: 1.49 fold enrichment (6-mer frequency, TF over GST control)
ELF5
  binding signal: 1.31 fold enrichment (6-mer frequency, TF over GST control)
ETV3
  binding signal: 1.35 fold enrichment (6-mer frequency, TF over GST control)
ETV6
  binding signal: 1.32 fold enrichment (6-mer frequency, TF over GST control)
